In all, about 220,000 compounds went through this assay and about 2,600 (1.2%) were called active. This is one part of a sample in which actives are shown more often than they occur.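 Rule for the calls: active = activation above the mean of all tested compounds plus 3 SD, set per screening run (cut at about 8.8% in these data); inactive = the rest.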
target: Wee1-like protein kinase (Homo sapiens) (UniProt P30291); experiment: Wee1 degradation inhibitors, primary screen, cell-based, HeLa, Wee1K328M-luciferase, luminescence (AID 1321); conditions: HeLa Luc-Wee1K328M stability, at 5 µM, hits give high values, 100% = proteasome inhibitor MG132 effect;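 note: cells exposed to compound for 20 h before luminescence read; 0% = DMSO alone and 100% = MG132 at 30 µM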

Reporter increase, active:
Cc1cc(C)c2c(n1)sc1c(=O)n(-c3ccccc3)c(=O)[nH]c12 17.8%
Cc1ccc(NC(=O)CN2CCc3ccccc3C2)cc1 12.7%
CCOc1ccc(/C=N/Nc2nncc(-c3ccccc3)n2)cc1OC 16.9%
CCN(CC(=O)Nc1ccc(Cl)c(S(=O)(=O)N(C)C)c1)Cc1nc2ccccc2c(=O)[nH]1 9.09%
CCCC1=Nc2cc(C(=O)NCc3ccco3)ccc2Sc2ccccc21 11.6%
COc1ccc(NC(=O)COC(=O)CNC(=O)C2CCCCC2)cc1 11.6%
Cc1ccc(C(=O)Nc2cccc3ncccc23)cc1[N+](=O)[O-] 54.1%
Cc1ccccc1CSc1nnc(CCCCCNC(=O)OC(C)(C)C)o1 15.4%
CCOC(=O)COc1nc(C)cc(C(F)(F)F)c1C#N 8.86%
Cc1ccccc1N(C(=O)Cc1cccs1)C(C(=O)NC1CCCCC1)c1cn(C)nc1C (stereo not drawn) 12.1%
CN1CCN(CC(=O)Nc2sc3c(c2C#N)CCC(C(C)(C)C)C3)CC1 (stereo not drawn) 16.5%
Cc1ccc(NC(=O)OCCNC(=O)c2ccncc2)cc1 14.4%
O=C(Cn1ncc(N2CCCC2)c(Br)c1=O)c1ccc(Cl)cc1 9.08%
CC(CN1CCOCC1)c1ccccc1 (stereo not drawn) 11.8%
NC1=NC(=O)C(Cc2cccc(Cl)c2Cl)S1 (stereo not drawn) 9.04%
COc1cccc(OCCOc2cccc(/C=N/n3cnnc3)c2)c1 10.7%
COc1cc(NC(=O)COc2ccccc2Cl)ccc1NC(=O)C(C)C 9.65%
CCOP(=O)(OCC)C(Nc1cccc(C)c1)c1ccc(F)cc1 (stereo not drawn) 10.8%
Cn1c(NN)nc2sc3c(c2c1=O)CCC3 11.1%

Reporter increase, inactive:
COc1cc(C(=O)Nn2c(O)c(C3=c4ccccc4=NC3=O)sc2=S)ccc1O -2.51%
COc1ccccc1N(C)S(=O)(=O)c1ccc(C(=O)NC2CCCCCC2)cc1 1.14%
O=C(Nc1ccccc1)C1CC(=O)n2c(nc3ccccc32)N1 (stereo not drawn) -0.1%
COc1ccc(C(=O)NCC(=O)N/N=C/c2ccc([N+](=O)[O-])o2)cc1OC -1.47%
COc1ccc(F)cc1S(=O)(=O)N1CCCCC1 2.94%
COc1ccc(-c2csc(NC3OC(=O)c4ccccc43)n2)cc1 (stereo not drawn) 1.6%
O=C(Cc1ccccc1)Nc1cccc(C(=O)N/N=C/c2ccco2)c1 -1.22%
COc1ccc(Br)cc1/C=N/NC(=O)c1cccc(S(=O)(=O)N2CCOCC2)c1 8.21%
N#CCC(=O)N/N=C/c1ccc(SCC(=O)Nc2ccccc2)o1 -0.66%
O=C(NCc1cccs1)c1ccc(Br)o1 -0.94%
Cc1ccc(NC(=S)NC(=O)/C=C/c2ccc(Cl)cc2)cc1 2.86%
OCC1(Cc2ccccc2)CCN(Cc2cc3ccccc3o2)CC1 -0.66%
N#Cc1ccccc1Sc1ccccc1C(=O)OCC(=O)NC1CCCCC1 2.45%
COc1ccc(CNC(=O)CCC(=O)Nc2nnc(C(C)C)s2)cc1 0.8%
O=C(CN1CCOCC1)Nc1c(-c2ccccc2)c2cc(Br)ccc2[nH]c1=O -2.5%
CCC1=NN2C(=N)/C(=C/c3cc(C)n(-c4ccccc4)c3C)C(=O)N=C2S1 4.73%
FC(F)(F)Oc1ccc(-c2cn3cccnc3n2)cc1 -1.79%
O=C(NCc1ccccc1)c1ccc(CNc2c(N3CCCC3)c(=O)c2=O)cc1 -2.66%
O=C(O)c1cc(Cl)c(Cl)cc1C(=O)Nc1cccc2ncccc12 -2.37%
COC(=O)c1ccccc1NS(=O)(=O)c1ccc2[nH]c(=O)[nH]c2c1 -1.86%
COc1ccc(CCNC(=O)COC(=O)C2CCCCC2)cc1 -1.3%
CCOC(=O)c1c(C)oc2ccc(OCC(=O)N(CC)CC)cc12 -2.85%
O=C(CCl)Nc1ccc(Sc2ccc(NC(=O)CCl)cc2)cc1 -0.49%
O=C(CCS(=O)(=O)c1ccccc1Cl)Nc1ccc(S(=O)(=O)Nc2ncccn2)cc1 -2.3%
COC(=O)c1sc(SC)c(S(=O)(=O)C(C)C)c1N/N=C(\C#N)S(=O)(=O)c1ccccn1 2.36%
CSc1nc(-c2ccco2)nn1C(=O)c1ccccc1Cl -1.69%
CCN(CC)C(=O)CSC(Nc1cccc(F)c1)=C(C#N)C#N -3.44%
CCOC(=O)c1c(C)oc2cc(Br)c(OCC(N)=O)cc12 8.52%
NS(=O)(=O)c1ccc(CNC(=O)c2cnccn2)cc1 3.73%
CS/C(=C\C(=O)c1ccco1)Nc1ccccc1Cl 6.17%
O=C(COc1ccc([N+](=O)[O-])cc1Cl)Nn1cnnc1 -0.06%
CCCCN(CCCC)CC(O)Cn1c2ccccc2c(=O)c2ccccc21 (stereo not drawn) 0.32%
O=C(N/N=C/c1cccc([N+](=O)[O-])c1)c1ccncc1 2.44%
COc1cccc(/C=N\Nc2nncc(-c3ccccc3)n2)c1 0.25%
O=C(N/N=C/c1ccc2c(c1)OCO2)C(=O)N1CCCC1 2.71%
COc1ccc(-n2ncc3c(N4CCCc5ccccc54)ncnc32)cc1 3.61%
CC(C)=C1SC(N2CCN(c3ccc(C)c(Cl)c3)CC2)=NC1=O -2.39%
Cc1nnsc1C(=O)N/N=C/c1ccccc1Cl 2.61%
CCC1(C)Cc2c(sc3nc(SC)[nH]c(=O)c23)CO1 (stereo not drawn) -2.99%
Cc1ccc(-c2nc3ccccc3[nH]2)cc1N 0.78%
O=C(Nc1ccccc1)N1CCN(Cc2ccccc2)CC1 4.02%
COc1cc2[nH]c(=S)n(Cc3ccc(C)o3)c(=O)c2cc1OC 3.12%
CCCCOC(=O)c1ccc(NC(c2ccc(C)cc2)P(=O)(OC)OC)cc1 (stereo not drawn) 8.49%
Cc1ccc(NC(=O)OCc2cncs2)cc1 2.2%
Cc1cc(=O)oc2cc(OCCC[n+]3ccccc3)ccc12 -1.76%
COc1ccc(N(Cc2ccccc2)S(=O)(=O)c2cccc(C(=O)O)c2)cc1 0.36%
CC(C)n1c(=S)[nH]c2cc(C(F)(F)F)ccc21 -2.42%
Cc1cc(NC(=O)OC(C)C)ccc1-c1ccc(NC(=O)OC(C)C)cc1C 0.84%
CCN(CC)S(=O)(=O)c1ccc(NC(=O)CN(c2cccc(F)c2)S(C)(=O)=O)cc1 -1.26%
CCOc1cc(NC(=O)c2ccccn2)c(OCC)cc1NC(=O)c1ccc(OC)cc1 -0.73%
Cc1ccc(NC(=S)NC(=O)c2ccc(-c3ccccc3)cc2)c(C)c1 1.11%
Cc1ccc(S(=O)(=O)c2c(N)n(C)c3nc4ccccc4nc23)cc1 -2.43%
CCOC(=O)c1c(NC(=O)c2cccs2)sc(C)c1C -0.63%
O=C(Cc1ccccc1)NCc1ccc(F)cc1 0.79%
O=C(NNS(=O)(=O)Cc1ccccc1)c1ccc([N+](=O)[O-])cc1 -1.88%
Oc1ccccc1/C=N/n1c(-c2cccs2)n[nH]c1=S -3.64%
CCN(CC)CCn1cnc2c1c(=O)n(CCOC(=O)c1cc(OC)c(OC)c(OC)c1)c(=O)n2C -2.15%
Cc1ccc(NC(=O)CC(=O)Nc2ccc(C)cc2)cc1 1.54%
Cc1ccc(C)c(NC(=S)NNC(=O)c2csc(C)c2)c1 1.58%
O=C(CCN1c2ccccc2Sc2ccccc21)Nc1ccccc1 0.76%
S=c1[nH]nc(-c2cccs2)n1/N=C/c1cn(-c2ccccc2)nc1-c1ccc(Cl)cc1 -0.32%
COc1ccc(Cl)cc1NC(=O)CCN1CCOCC1 -3.24%
COCCn1c(=O)[nH]c(=O)c2cc(C(=O)c3cc(OC)ccc3O)cnc21 0.11%
Cc1ccc2c(Cl)c(C(=O)Nc3nn[nH]n3)sc2c1 -0.87%
COc1cccc2sc(NNC(=O)c3nc4ccccc4s3)nc12 1.43%
CC(=O)Nc1ccc(-c2csc(NC=C3C(=O)OC(C)(C)OC3=O)n2)cc1 0.77%
COc1ccc(C(=O)N/N=C2\CCS(=O)(=O)c3ccc(F)cc32)cc1OC 0.62%
O=C1N=C(N2CCc3ccccc3C2)S/C1=C\c1ccc(O)cc1 -2.98%
COC(=O)c1sccc1NC(=S)Nc1ccc(C)cc1 2.58%
Cc1ccccc1N1CCN(CCCOc2ccc3c(C)cc(=O)oc3c2)CC1 -1.06%
COCCCNC(=S)NC(=O)c1ccccc1 1.37%
S=C(NNC(=S)NC1CC2CCC1C2)NC1CC2C=CC1C2 (stereo not drawn) -2.51%
O=C(NCc1ccco1)C1CCCN1S(=O)(=O)c1ccccc1C(F)(F)F (stereo not drawn) -1.13%
O=S(=O)(Nc1ccc(Cl)cn1)c1cnc(Cl)c(Br)c1 -0.3%
CCOc1ccc2nc(Nc3nc4ccc(NC(C)=O)cc4s3)sc2c1 1.97%
COc1ccccc1C(=O)n1nc(-c2ccccc2)nc1N 0.74%
Cc1cc(C)cc(NC(=O)C2CCN(c3nc(C)cc(C)n3)CC2)c1 -2.65%
CN1CCN(c2cc3c(cc2F)c(=O)c(C(=O)O)cn3CCF)CC1 -0.92%
COc1ccc(NS(=O)(=O)c2ccc(N3CCOCC3)c(NC(=O)c3ccccc3Br)c2)cc1 0.37%
